Shown are actives, neighbours in structure and some others; about 5.4% of the full set was active somewhere.
ALR inh: human ALR oxidase inhibition via reduced H2O2; P55789; purified ALR, DTT oxidation, H2O2 HRP-luminol luminescence; inhibition, % (no concentration beside the values); 290,000 compounds, 3.8% hits;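 active means mean replicate inhibition above about 79%, with every replicate also reaching it, limit read from the data; inconclusive means only one of the two criteria met; inactive means mean below limit and not every replicate reaching it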
Target sequence (P55789 whole entry, looked up): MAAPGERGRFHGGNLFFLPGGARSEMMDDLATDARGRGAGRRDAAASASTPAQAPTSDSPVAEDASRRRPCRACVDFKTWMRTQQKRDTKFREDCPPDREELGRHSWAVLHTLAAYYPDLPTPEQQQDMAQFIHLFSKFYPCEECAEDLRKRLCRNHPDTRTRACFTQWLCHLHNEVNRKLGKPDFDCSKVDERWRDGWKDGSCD
aDG glyco up: increases alpha dystroglycan glycosylation; Pro5-aDG cells, alpha-DG glycosylation AlphaScreen (IIH6); 0% Pro5, 100% B10-LARGE cell signal; activation, % at 10 µM; 360,000 compounds, 0.22% hits;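 active means activation of at least 8% versus controls, or a plate z-score of at least 8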;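 further: Pro5 are CHO cells carrying HIG-tagged alpha-DG that lacks glycosylation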
PHOSPHO1 block: inhibitors of human PHOSPHO1 phosphatase; Q8TCT1; recombinant PHOSPHO1, absorbance phosphatase assay; inhibition, % at 13.3 µM; 290,000 compounds, 1.1% hits; AID 1565; in the data active means inhibition above about 60%
Target sequence (Q8TCT1 whole entry, looked up): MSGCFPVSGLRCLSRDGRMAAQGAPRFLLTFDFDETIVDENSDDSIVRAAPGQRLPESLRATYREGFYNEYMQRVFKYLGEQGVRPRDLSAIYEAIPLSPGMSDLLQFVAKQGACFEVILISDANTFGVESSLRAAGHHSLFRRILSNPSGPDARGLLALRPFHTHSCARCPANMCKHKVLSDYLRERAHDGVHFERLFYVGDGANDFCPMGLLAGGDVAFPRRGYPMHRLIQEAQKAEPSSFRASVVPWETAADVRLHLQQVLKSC
A3G deaminase: blocks human APOBEC3G single-stranded DNA deamination; recombinant A3G, ssDNA deamination FAM/TAMRA fluorescence; Q9HC16; inhibition, % at 20 µM; 330,000 compounds, 0.28% hits;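 active means inhibition of at least 40% at 20 µM, with no more than 30% in the related APOBEC3A deaminase screen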;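 further: plate controls were DMSO wells with A3G for no effect and wells lacking A3G enzyme for full effect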
APOBEC3A inh: inhibitors of human APOBEC3A DNA deaminase | 330,000 compounds, 0.41% hits | recombinant A3A, FAM/TAMRA ssDNA deamination fluorescence | P31941 | inhibition, % at 20 µM;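 active means at least 40% inhibition at 20 µM here, with at most 30% in a related deaminase screen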;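 further: plate controls were A3A with DMSO for no effect and wells lacking A3A enzyme for full effect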
Target sequence (P31941 whole entry, looked up): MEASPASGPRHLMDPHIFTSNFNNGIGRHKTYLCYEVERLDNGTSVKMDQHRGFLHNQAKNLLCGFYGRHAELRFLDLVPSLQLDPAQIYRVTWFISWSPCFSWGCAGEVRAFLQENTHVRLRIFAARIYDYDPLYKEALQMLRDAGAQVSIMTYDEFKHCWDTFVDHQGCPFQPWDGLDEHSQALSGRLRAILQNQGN
rCAG RNA binder: binds r(CAG) RNA repeats | r(CAG) RNA repeat, TO-PRO-1 dye displacement fluorescence | inhibition, % at 3 µM | 370,000 compounds, 1.3% hits | AID 651821;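 active means inhibition above the plate cutoff, the mean of all test compounds on that plate plus 3 SD, cut at about 35% in these data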;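 further: 0% = DMSO alone and 100% = 100 µM mitoxantrone as full dye displacement; higher means more dye released from RNA so lower well fluorescence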
rCAG binder conf: r(CAG) RNA repeat binding, confirmation | shares compounds with rCAG RNA binder | TO-PRO-1 dye displacement fluorescence | inhibition, % at 3 µM | 4,300 compounds, 70% hits | AID 652065;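 active means inhibition above a per-plate cutoff, the mean inhibition of sample wells plus 3 SD, cut at about 35% in these data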;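 further: loss of TO-PRO-1 fluorescence as compound displaces dye from 1x1 AA loop RNA; 0% = DMSO only wells and 100% = 100 µM mitoxantrone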
dCAG dye counter: counter-screen for rCAG RNA binders: DNA CAG dye complex inhibitors. 4,300 compounds, 94% hits. inhibition, % at 3 µM. shares compounds with rCAG RNA binder. d(CAG) DNA oligo TO-PRO-1 dye displacement, fluorescence;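 active means inhibition above its plate's cutoff, the mean test-well inhibition plus 3 SD, cut at about 4.8% in these data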;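 further: 0% = DNA dye mix with DMSO and 100% = 100 µM mitoxantrone; hits displace the dye from DNA and so lower well fluorescence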
* marks the source's active call; other numbers are inactive results; ? = inconclusive; . = no result shown.

SMILES	ALR inh	aDG glyco up	PHOSPHO1 block	A3G deaminase	APOBEC3A inh	rCAG RNA binder	rCAG binder conf	dCAG dye counter
CCOC(=O)c1ccc(NC2c3ccccc3C(=O)N2c2cccnc2)cc1 (configuration not stated)	-3.0	-0.4	2.1	-9.5	-3.1	1.1	.	.
CSC1=NSC2=NC(=O)/C(=C\c3ccc(OC(=O)c4ccco4)cc3)C(=N)N12	9.1	-0.3	15.0	9.7	4.4	37.7*	42.8*	13.3*
C/C(=N\NC(=O)c1cccc(S(=O)(=O)Nc2ccccc2Cl)c1)c1ccc(-n2ccnc2)cc1	1.9	0.2	49.4	-2.4	-1.4	39.5*	45.2*	14.5*
O=C(O)c1ccc(-n2cccc2/C=C2/NC(=O)N(c3cccc(Cl)c3)C2=O)cc1	.	0.0	19.2	.	.	38.5*	30.6	8.8*
O=S(=O)(Nc1ncccn1)c1ccc(NC(=S)NCCc2ccc(Cl)cc2)cc1	7.9	-0.1	-3.9	-3.5	-1.6	38.4*	10.1	1.8
CC12CCC(C)(c3nc4ccccc4nc31)C2(C)C	2.5	-0.2	50.7	-3.2	1.0	-1.5	.	.
O=C(Nc1ccc(F)cc1F)C1CCCN1S(=O)(=O)c1cccnc1 (configuration not stated)	.	.	.	.	.	2.1	.	.
C=CCC1=C/C(=C\c2c(N)n3nc(CC(=O)N4CCCC4)sc3nc2=O)C=C(OC)C1=O	50.0	-0.9	29.0	-0.4	-0.7	17.6	.	.
O[C@@H]1[C@@H](O)[C@H](n2c3ccc(Cl)cc3c3ccc4c5cc(Cl)ccc5[nH]c4c32)OC[C@H]1O	.	.	.	.	.	51.1*	43.5*	26.7*
Nc1[nH]c(C(=O)c2ccccc2)c(-c2ccc(Cl)cc2)c1C(=O)c1c[nH]c2ccccc12	.	.	.	.	.	11.0	.	.
CCCCN(CCCC)c1nc2ccccc2nc1NS(=O)(=O)c1ccc(NC(C)=O)cc1	-8.8	-0.1	18.6	1.6	4.3	3.9	.	.
CC(=O)Nc1ccc(S(=O)(=O)Nc2nc3ccccc3nc2Nc2ccc(C(=O)O)c(O)c2)cc1	98.2*	-0.2	.	46.7	56.3	47.2*	44.9*	12.6*
CC(C)C(OC(=O)C1=Cc2ccccc2OC1)C(=O)NCC1CCCO1 (configuration not stated)	.	-0.2	.	.	.	35.4*	48.2*	16.5*
O=c1/c(=C\c2cccn2-c2ccccc2)sc2nc3ccccc3n12	.	-0.2	23.4	.	.	1.4	.	.
CC(=O)Nc1ccc(Nc2nc3ccccc3nc2NS(=O)(=O)c2ccc(Cl)c([N+](=O)[O-])c2)cc1	.	0.1	.	.	.	91.2*	93.2*	76.4*
CCc1ccccc1NC1=NCC(=O)N1Cc1ccc2c(c1)OCO2	-3.1	0.2	-26.0	-9.8	-4.5	3.2	.	.
CN1C(=O)/C(=C/c2ccc(OCc3ccc(C(=O)O)cc3)c(Cl)c2)NC1=S	39.1	0.1	23.5	-9.3	-7.4	9.5	.	.
O=C(c1cccc(Oc2ccccc2)c1)N1CCOCC1	4.5	-0.3	19.2	10.3	2.6	-6.8	.	.
Cc1ccc(S(=O)(=O)N2C(c3ccc(Cl)c(Cl)c3)CC=C(C(=O)O)C2c2ccc(Cl)cc2)cc1 (configuration not stated)	.	-0.1	.	.	.	82.3*	83.3*	52.0*
Cc1ccc(-n2c(-c3cc(-c4ccco4)[nH]n3)n[nH]c2=S)c(Br)c1	42.0	-0.1	18.8	7.8	-1.1	5.8	.	.
CCCCOC(=O)/C=C/c1ccc(OC(=O)OC)c(OC(=O)OC)c1	-2.7	-0.3	10.8	-5.7	-3.2	0.6	.	.
CCN(CC)S(=O)(=O)c1cccc(-c2nnc(SCCOc3ccccc3)o2)c1	-14.9	0.8	0.7	3.0	1.5	-1.9	.	.
COc1cc(/C=C/C(=O)O)cc(S(=O)(=O)Nc2cc(Cl)c(Cl)cc2Cl)c1OC	6.3	0.1	-23.4	-4.1	0.8	64.8*	36.6*	7.4*
c1coc(-c2nc3c([nH]2)CCc2nonc2-3)c1	1.8	-0.2	44.6	-6.3	-2.6	41.9*	8.7	2.6
Cc1ccc(S(=O)(=O)N2[C@@H](c3ccccc3F)C(C(=O)O)=CC[C@H]2c2ccc3c(c2)OCO3)cc1	0.2	0.1	.	-12.5	-7.9	46.5*	40.5*	10.5*
SMILES	ALR inh	aDG glyco up	PHOSPHO1 block	A3G deaminase	APOBEC3A inh	rCAG RNA binder	rCAG binder conf	dCAG dye counter
O=C(C1CC1)N1CCN=C1SCc1cccc(C(F)(F)F)c1	?	0.0	18.3	0.2	2.6	-0.4	.	.
Cc1cc(C)c2nc(N3C(=O)C(O)=C(C(=O)c4ccco4)C3c3ccco3)sc2c1 (configuration not stated)	98.5*	0.4	35.1	11.2	14.7	81.1*	82.2*	49.2*
O=C(O)Cn1c2ccccc2c2ccccc21	8.8	-0.1	13.7	-4.3	-0.3	-2.2	.	.
N#C/C(=C\c1ccc(C(=O)O)cc1)S(=O)(=O)c1cc(Br)ccc1Br	91.9*	-0.5	-15.1	-3.7	-1.5	54.8*	11.6	1.2
O=C(O)C(c1ccccc1)N1C(=O)/C(=C\c2ccc(-c3ccccc3Cl)o2)SC1=S (configuration not stated)	.	0.0	2.0	-3.9	-0.8	44.5*	87.2*	62.9*
CCOc1cccc(/C=N/NC(=O)c2cccnc2)c1O	?	0.5	23.9	-3.4	-5.4	-1.5	.	.
O=[N+]([O-])c1cc(C(F)(F)F)cc([N+](=O)[O-])c1NCCNC(=S)Nc1ccc(Cl)c(Cl)c1	-2.3	0.2	-23.1	-6.7	-3.4	35.9*	22.2	6.6*
CSCC[C@H](NC(=O)Cc1c(C)c2cc3c(C)c(C)oc3cc2oc1=O)C(=O)N[C@@H](C(=O)O)c1ccccc1	.	0.1	.	.	.	40.4*	46.7*	13.6*
Cc1cccc(C2(c3cccc(C)c3)CC2C(=O)Nc2ccc([N+](=O)[O-])cc2O)c1 (configuration not stated)	-7.4	-0.4	-18.2	-6.8	-1.8	49.1*	52.0*	21.9*
CC1=NN(c2ccccc2)C(=O)C1/C=C1\NC(=S)NC1=O (configuration not stated)	88.8*	-0.2	-42.9	-7.5	-4.3	55.2*	72.5*	35.8*
CCOC(=O)CC1(Cc2ccccc2)Oc2ccccc2O1	.	.	.	.	.	0.1	.	.
OCC1SC(O)C(O)C(O)C1O (configuration not stated)	.	.	.	.	.	0.0	.	.
Cc1sc(NC(=O)Cc2ccc3c(c2)OCO3)nc1-c1ccc2c(c1)CCN2C(=O)c1ccccc1F	-3.2	0.0	-18.9	-5.3	-2.0	4.1	.	.
CC(C)=CCC/C(C)=C/Cc1c(O)ccc(C(=O)/C=C/c2ccc(O)cc2)c1O	.	1.0	-1.4	-11.0	-1.5	67.6*	39.3*	23.7*
CCSCCc1nnc(NC(=O)Nc2cccc(C(F)(F)F)c2)s1	-8.9	-0.8	9.1	-9.7	-0.2	38.0*	27.3	19.5*
CCn1cc(C(=O)O)c(=O)c2cc(Br)ccc21	-8.9	0.2	-15.3	-6.3	-5.2	0.3	.	.

Source: PubChem BioAssay
